Experimental data published in PubChem BioAssay AID1159580 (chemical genetic matrix, 2015).
Several values for one entry are separate records, joined by “and”; a condition that tells them apart may be missing. Identical values can stand only once. Among all 5,500 compounds or so, about 2,000 (36%) were called active. Inconclusive results (about 18%) are left out. Rule as the data show it: active = normalized growth mostly below about 0.91 (no sharp cut-off); inconclusive = no clear call, values can overlap the other calls; inactive = mostly above about 0.92. Some of the results follow.

Assay: chemical genetic growth profiling, strain panel (AID 1159580);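 also: tested at 20 µM; growth read once vehicle control cultures reached saturation at 30 °C; 1 = growth at the plate median or of vehicle wells; lower values mean less growth of the strain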
Settings: S. cerevisiae deletion strains, growth OD

Measured: normalized growth

CN1CCc2cc3c(cc2C1O)OCO3 (centres undefined)
inactive: locus YAL021C, strain ccr4, active compounds read low 1.03 | locus YAL026C, strain drs2, active compounds read low 0.986 | locus YAL030W, strain snc1, active compounds read low 0.993 | locus YBL061C, strain skt5, active compounds read low 0.984 | locus YBR009C, strain hhf1, active compounds read low 1.01 | locus YBR021W, strain FUR4, active compounds read low 1.08 | locus YBR023C, strain chs3, active compounds read low 1.01 | locus YBR171W, strain sec66, active compounds read low 0.978 | locus YBR229C, strain ROT2, active compounds read low 0.954 | locus YBR231C, strain swc5, active compounds read low 0.954 | locus YBR279W, strain paf1, active compounds read low 1 | locus YCL011C, strain gbp2, active compounds read low 1.01 | locus YCL016C, strain dcc1, active compounds read low 1.01 | locus YCL029C, strain bik1, active compounds read low 0.982 | locus YCL061C, strain MRC1, active compounds read low 1 | locus YCL069W, strain vba3, active compounds read low 0.988 | locus YCR088W, strain abp1, active compounds read low 0.988 | locus YDL005C, strain med2, active compounds read low 0.992 | locus YDL035C, strain GPR1, active compounds read low 0.993 | locus YDL040C, strain nat1, active compounds read low 0.995 | locus YDL074C, strain BRE1, active compounds read low 1.03 | locus YDL101C, strain DUN1, active compounds read low 0.977 | locus YDL185W, strain tfp1, active compounds read low 0.969 | locus YDL192W, strain arf1, active compounds read low 0.998 | locus YDR001C, strain nth1, active compounds read low 0.994 | locus YDR069C, strain doa4, active compounds read low 0.969 | locus YDR101C, strain arx1, active compounds read low 1.02 | locus YDR137W, strain rgp1, active compounds read low 0.981 | locus YDR150W, strain NUM1, active compounds read low 0.987 | locus YDR159W, strain sac3, active compounds read low 0.946 | locus YDR162C, strain NBP2, active compounds read low 0.943 | locus YDR195W, strain ref2 0.934 | locus YDR297W, strain sur2, active compounds read low 1.01 | locus YDR318W, strain mcm21, active compounds read low 0.978 | locus YDR334W, strain swr1, active compounds read low 0.993 | locus YDR335W, strain msn5, active compounds read low 1.01 | locus YDR388W, active compounds read low 0.956 | locus YDR392W, strain spt3, active compounds read low 0.926 | locus YDR502C, strain sam2, active compounds read low 0.973 | locus YEL003W, strain gim4, active compounds read low 0.966 | locus YEL037C, strain rad23, active compounds read low 1 | locus YEL061C, strain CIN8 (second series), active compounds read low 0.987 | locus YEL061C, strain CIN8, active compounds read low 0.99 | locus YER015W, strain faa2, active compounds read low 0.996 | locus YER016W, strain bim1, active compounds read low 0.986 | locus YER110C, active compounds read low 0.977 | locus YER111C, strain swi4, active compounds read low 0.992 | locus YER155C, strain BEM2 (second series), active compounds read low 0.962 | locus YER155C, strain BEM2, active compounds read low 0.984 | locus YER167W, strain BCK2, active compounds read low 0.986 | locus YFR010W, strain ubp6, active compounds read low 0.979 | locus YGL078C, strain dbp3, active compounds read low 0.995 | locus YGL086W, strain mad1, active compounds read low 1.05 | locus YGL167C, strain pmr1, active compounds read low 0.989 | locus YGL173C, strain kem1, active compounds read low 0.994 | locus YGL227W, strain vid30, active compounds read low 0.986 | locus YGL240W, strain doc1, active compounds read low 0.957 | locus YGL248W, strain PDE1, active compounds read low 0.974 | locus YGL253W, strain hxk2, active compounds read low 0.988 | locus YGR135W, strain pre9, active compounds read low 0.966 | locus YGR252W, strain gcn5, active compounds read low 0.95 | locus YHR013C, strain ard1, active compounds read low 0.995 | locus YHR027C, strain rpn1, active compounds read low 0.991 | locus YHR030C, strain SLT2, active compounds read low 0.992 and 1.09 | locus YHR079C, strain IRE1 (second series), active compounds read low 0.978 | locus YHR079C, strain IRE1, active compounds read low 1.1 | locus YHR094C, strain hxt1, active compounds read low 0.968 | locus YHR129C, strain ARP1, active compounds read low 0.99 | locus YHR142W, strain chs7, active compounds read low 1.01 | locus YHR200W, strain rpn10, active compounds read low 0.964 | locus YIL066C, strain RNR3, active compounds read low 0.989 | locus YIL073C, strain SPO22, active compounds read low 0.988 | locus YIL125W, strain kgd1, active compounds read low 0.988 | locus YIR030C, strain dcg1, active compounds read low 0.977 | locus YJL092W, strain hpr5, active compounds read low 1 | locus YJL095W, strain BCK1 (second series), active compounds read low 1.01 | locus YJL095W, strain BCK1, active compounds read low 0.953 and 1.06 | locus YJL115W, strain asf1, active compounds read low 0.994 | locus YJL129C, strain trk1, active compounds read low 0.979 | locus YJL134W, strain LCB3, active compounds read low 0.989 | locus YJL154C, strain vps35, active compounds read low 0.989 | locus YJL164C, strain tpk1, active compounds read low 1 | locus YJL166W, strain qcr8, active compounds read low 0.98 | locus YJL168C, strain set2, active compounds read low 0.989 | locus YJL187C, strain SWE1 (second series), active compounds read low 0.974 | locus YJL187C, strain SWE1, active compounds read low 0.995 | locus YJR043C, strain POL32, active compounds read low 0.975 | locus YJR066W, strain TOR1, active compounds read low 0.999 | locus YJR075W, strain HOC1, active compounds read low 0.976 | locus YKL009W, strain mrt4, active compounds read low 0.964 | locus YKL068W, active compounds read low 0.989 | locus YKL085W, strain MDH1 (second series), active compounds read low 0.974 | locus YKL085W, strain MDH1, active compounds read low 0.974 | locus YKL160W, strain elf1, active compounds read low 0.996 | locus YKR001C, strain vps1, active compounds read low 0.998 | locus YKR026C, strain gcn3, active compounds read low 0.978 | locus YKR091W, strain srl3, active compounds read low 0.992 | locus YLL001W, strain dnm1, active compounds read low 0.983 | locus YLL026W, active compounds read low 0.998 | locus YLL041C, strain sdh2, active compounds read low 0.999 | locus YLR027C, strain aat2, active compounds read low 0.995 | locus YLR039C, strain RIC1, active compounds read low 0.928 | locus YLR058C, strain SHM2, active compounds read low 0.969 | locus YLR102C, strain apc9, active compounds read low 0.98 | locus YLR113W, strain HOG1, active compounds read low 1.07 | locus YLR221C, strain rsa3, active compounds read low 1 | locus YLR258W, strain gsy2, active compounds read low 1.01 | locus YLR262C, strain YPT6 (second series), active compounds read low 1.01 | locus YLR262C, strain YPT6, active compounds read low 0.911 | locus YLR268W, strain sec22, active compounds read low 1 | locus YLR320W, strain mms22, active compounds read low 0.985 | locus YLR330W, strain CHS5, active compounds read low 0.991 | locus YLR342W, strain FKS1 (second series), active compounds read low 1.04 | locus YLR342W, strain FKS1, active compounds read low 0.999 | locus YLR357W, strain rsc2, active compounds read low 0.977 | locus YLR370C, strain arc18, active compounds read low 1 | locus YLR371W, strain rom2, active compounds read low 0.985 | locus YLR384C, strain iki3, active compounds read low 0.981 | locus YLR418C, strain cdc73, active compounds read low 0.95 | locus YML016C, strain PPZ1, active compounds read low 0.992 | locus YML032C, strain rad52, active compounds read low 0.974 | locus YML120C, strain ndi1, active compounds read low 0.995 | locus YML124C, strain tub3, active compounds read low 0.983 | locus YMR058W, strain fet3, active compounds read low 1.01 | locus YMR078C, strain ctf18, active compounds read low 0.984 | locus YMR125W, strain sto1, active compounds read low 0.987 | locus YMR129W, active compounds read low 0.987 | locus YMR205C, strain PFK2, active compounds read low 0.996 | locus YMR223W, strain ubp8, active compounds read low 0.956 | locus YMR231W, strain pep5, active compounds read low 0.979 | locus YMR263W, strain SAP30, active compounds read low 0.981 | locus YMR307W, strain GAS1, active compounds read low 0.951 | locus YNL067W, strain RPL9B, active compounds read low 0.97 | locus YNL071W, strain lat1, active compounds read low 1 | locus YNL153C, strain GIM3, active compounds read low 0.968 | locus YNL183C, strain NPR1, active compounds read low 0.999 | locus YNL209W, strain ssb2, active compounds read low 1 | locus YNL233W, strain BNI4, active compounds read low 0.998 | locus YNL248C, strain rpa49, active compounds read low 1 | locus YNL250W, strain rad50, active compounds read low 0.988 | locus YNL271C, strain bni1, active compounds read low 0.982 | locus YNL298W, strain CLA4, active compounds read low 0.956 | locus YNL307C, strain MCK1, active compounds read low 0.988 | locus YNL322C, strain KRE1 (second series), active compounds read low 1 | locus YNR049C, strain mso1, active compounds read low 1 | locus YNR052C, strain pop2, active compounds read low 0.982 | locus YOL012C, strain htz1 1.7 | locus YOL147C, strain pex11, active compounds read low 0.986 | locus YOR001W, strain rrp6, active compounds read low 0.961 | locus YOR061W, strain CKA2, active compounds read low 0.969 | locus YOR069W, strain VPS5, active compounds read low 0.994 | locus YOR070C, strain gyp1, active compounds read low 0.993 | locus YOR080W, strain dia2, active compounds read low 0.977 | locus YOR083W, strain WHI5, active compounds read low 1.01 | locus YOR106W, strain vam3, active compounds read low 1.01 | locus YOR136W, strain idh2, active compounds read low 0.989 | locus YOR144C, strain elg1, active compounds read low 0.977 | locus YOR184W, strain ser1, active compounds read low 0.959 | locus YOR231W, strain MKK1, active compounds read low 1.09 | locus YOR265W, strain rbl2, active compounds read low 1.01 | locus YOR270C, strain vph1, active compounds read low 0.995 | locus YOR290C, strain snf2, active compounds read low 1.04 | locus YOR316C, strain cot1, active compounds read low 0.979 | locus YPL051W, strain arl3, active compounds read low 0.994 | locus YPL078C, strain atp4, active compounds read low 1.01 | locus YPL106C, strain sse1, active compounds read low 0.994 | locus YPL240C, strain hsp82, active compounds read low 0.99 | locus YPL241C, strain CIN2, active compounds read low 0.988 | locus YPL256C, strain CLN2, active compounds read low 1.08 | locus YPR119W, strain clb2, active compounds read low 0.982 | locus YPR141C, strain kar3, active compounds read low 0.978 | locus YPR163C, strain tif3, active compounds read low 0.987 | locus YPR167C, strain met16, active compounds read low 0.99 | strain wtn01, active compounds read low 1.04
